Unmarked numbers belong to inactive results.

UniProt P35579, sequence (P35579 whole entry): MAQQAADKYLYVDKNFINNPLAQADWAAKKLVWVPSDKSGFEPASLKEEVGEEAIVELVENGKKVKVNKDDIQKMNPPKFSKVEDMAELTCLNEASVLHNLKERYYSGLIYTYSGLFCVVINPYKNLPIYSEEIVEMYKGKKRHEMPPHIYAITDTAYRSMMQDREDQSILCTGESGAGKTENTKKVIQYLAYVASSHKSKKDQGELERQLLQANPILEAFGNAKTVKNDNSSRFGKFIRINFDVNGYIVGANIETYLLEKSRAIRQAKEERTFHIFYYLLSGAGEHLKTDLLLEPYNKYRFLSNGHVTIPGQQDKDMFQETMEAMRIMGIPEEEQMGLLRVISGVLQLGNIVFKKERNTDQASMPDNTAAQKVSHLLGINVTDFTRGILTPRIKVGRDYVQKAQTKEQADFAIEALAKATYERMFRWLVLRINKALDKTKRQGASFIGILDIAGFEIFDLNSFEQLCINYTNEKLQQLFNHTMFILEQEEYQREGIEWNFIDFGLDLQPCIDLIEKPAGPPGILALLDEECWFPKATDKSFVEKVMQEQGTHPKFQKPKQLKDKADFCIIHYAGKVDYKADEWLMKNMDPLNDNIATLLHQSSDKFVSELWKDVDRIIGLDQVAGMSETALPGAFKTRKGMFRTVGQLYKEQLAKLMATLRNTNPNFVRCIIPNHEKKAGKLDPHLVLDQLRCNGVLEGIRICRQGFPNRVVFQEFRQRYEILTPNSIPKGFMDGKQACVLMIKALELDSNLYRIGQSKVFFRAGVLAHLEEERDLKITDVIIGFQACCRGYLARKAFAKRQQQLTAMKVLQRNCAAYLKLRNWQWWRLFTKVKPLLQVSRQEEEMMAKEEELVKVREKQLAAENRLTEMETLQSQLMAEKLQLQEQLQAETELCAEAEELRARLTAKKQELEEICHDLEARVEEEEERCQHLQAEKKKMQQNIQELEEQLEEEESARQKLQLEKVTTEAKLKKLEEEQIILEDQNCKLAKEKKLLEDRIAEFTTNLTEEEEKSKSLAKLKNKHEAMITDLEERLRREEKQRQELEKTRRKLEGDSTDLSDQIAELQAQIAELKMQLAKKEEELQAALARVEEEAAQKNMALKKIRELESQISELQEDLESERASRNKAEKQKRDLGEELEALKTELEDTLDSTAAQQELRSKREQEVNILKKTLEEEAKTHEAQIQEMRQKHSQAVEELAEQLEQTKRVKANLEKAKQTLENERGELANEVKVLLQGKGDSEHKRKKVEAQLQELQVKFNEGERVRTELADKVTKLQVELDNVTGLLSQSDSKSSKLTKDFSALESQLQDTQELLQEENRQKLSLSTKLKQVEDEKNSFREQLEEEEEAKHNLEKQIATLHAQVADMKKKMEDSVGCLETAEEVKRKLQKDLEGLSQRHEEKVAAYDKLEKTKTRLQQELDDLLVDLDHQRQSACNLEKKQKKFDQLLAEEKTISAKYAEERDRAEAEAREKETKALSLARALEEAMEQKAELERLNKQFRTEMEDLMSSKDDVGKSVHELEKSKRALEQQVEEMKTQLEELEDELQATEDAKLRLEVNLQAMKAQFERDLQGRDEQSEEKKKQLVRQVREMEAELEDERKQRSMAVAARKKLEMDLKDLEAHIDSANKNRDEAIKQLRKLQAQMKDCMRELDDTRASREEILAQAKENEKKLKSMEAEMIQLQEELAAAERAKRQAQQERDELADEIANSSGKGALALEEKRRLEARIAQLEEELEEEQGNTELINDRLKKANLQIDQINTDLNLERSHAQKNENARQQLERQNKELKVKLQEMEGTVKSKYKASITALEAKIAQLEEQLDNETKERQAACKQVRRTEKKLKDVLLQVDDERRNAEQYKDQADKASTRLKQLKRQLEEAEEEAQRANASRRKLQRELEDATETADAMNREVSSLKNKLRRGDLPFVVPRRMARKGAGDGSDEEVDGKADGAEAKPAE
UniProt P02786, sequence (P02786 whole entry, looked up): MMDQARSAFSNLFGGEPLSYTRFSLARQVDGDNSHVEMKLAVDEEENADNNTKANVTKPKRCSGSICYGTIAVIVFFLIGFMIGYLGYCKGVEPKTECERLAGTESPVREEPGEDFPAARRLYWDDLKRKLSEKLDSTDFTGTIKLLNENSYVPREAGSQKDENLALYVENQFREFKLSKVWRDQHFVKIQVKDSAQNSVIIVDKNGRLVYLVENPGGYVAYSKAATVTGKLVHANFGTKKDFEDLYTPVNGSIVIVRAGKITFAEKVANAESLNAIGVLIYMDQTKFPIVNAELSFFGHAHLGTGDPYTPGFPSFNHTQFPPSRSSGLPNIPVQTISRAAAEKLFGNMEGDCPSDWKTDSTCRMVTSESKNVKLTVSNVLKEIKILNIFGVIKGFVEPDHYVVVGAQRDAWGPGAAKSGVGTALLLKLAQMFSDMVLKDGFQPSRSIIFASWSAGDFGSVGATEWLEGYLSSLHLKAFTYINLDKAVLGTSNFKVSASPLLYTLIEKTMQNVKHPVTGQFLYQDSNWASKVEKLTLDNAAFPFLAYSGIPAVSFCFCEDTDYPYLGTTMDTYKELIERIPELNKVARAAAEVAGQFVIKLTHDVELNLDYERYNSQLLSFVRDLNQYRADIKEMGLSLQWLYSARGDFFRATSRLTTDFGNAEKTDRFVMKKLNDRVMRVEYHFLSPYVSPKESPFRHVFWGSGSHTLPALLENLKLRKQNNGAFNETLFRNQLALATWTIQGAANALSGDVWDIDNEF
UniProt P08962, sequence (P08962 whole entry): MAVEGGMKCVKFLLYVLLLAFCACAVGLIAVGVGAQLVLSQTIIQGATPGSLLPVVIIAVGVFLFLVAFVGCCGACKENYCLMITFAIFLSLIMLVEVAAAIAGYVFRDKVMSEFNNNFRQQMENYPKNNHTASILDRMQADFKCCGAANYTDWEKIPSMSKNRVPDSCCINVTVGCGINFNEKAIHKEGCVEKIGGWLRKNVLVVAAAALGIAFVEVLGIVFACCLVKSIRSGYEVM
UniProt P51572, sequence (P51572 whole entry): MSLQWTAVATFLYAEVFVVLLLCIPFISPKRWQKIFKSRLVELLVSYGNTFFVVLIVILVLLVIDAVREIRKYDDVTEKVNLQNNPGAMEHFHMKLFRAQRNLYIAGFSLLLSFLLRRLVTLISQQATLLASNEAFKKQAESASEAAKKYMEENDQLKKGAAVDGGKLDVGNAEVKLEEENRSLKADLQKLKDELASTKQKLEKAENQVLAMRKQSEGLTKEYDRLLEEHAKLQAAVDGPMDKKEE
UniProt P48047, sequence (P48047 whole entry): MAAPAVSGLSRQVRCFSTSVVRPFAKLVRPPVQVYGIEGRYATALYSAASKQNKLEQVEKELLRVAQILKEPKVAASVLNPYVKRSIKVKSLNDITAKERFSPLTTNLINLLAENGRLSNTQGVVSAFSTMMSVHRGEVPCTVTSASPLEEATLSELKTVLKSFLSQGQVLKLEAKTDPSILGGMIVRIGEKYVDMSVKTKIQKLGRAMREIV
UniProt O14763, sequence (O14763 whole entry): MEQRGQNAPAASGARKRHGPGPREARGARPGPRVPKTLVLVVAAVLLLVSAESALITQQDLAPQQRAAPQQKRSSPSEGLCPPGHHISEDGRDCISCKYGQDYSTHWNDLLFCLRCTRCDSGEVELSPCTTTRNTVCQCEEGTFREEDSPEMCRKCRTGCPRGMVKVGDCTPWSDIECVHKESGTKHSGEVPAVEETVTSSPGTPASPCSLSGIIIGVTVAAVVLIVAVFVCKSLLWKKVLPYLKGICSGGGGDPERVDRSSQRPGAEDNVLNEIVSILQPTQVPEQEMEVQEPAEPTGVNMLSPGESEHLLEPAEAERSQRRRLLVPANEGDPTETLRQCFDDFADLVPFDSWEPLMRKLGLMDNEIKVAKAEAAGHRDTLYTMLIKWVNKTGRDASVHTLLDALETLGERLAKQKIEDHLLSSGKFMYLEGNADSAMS
UniProt P38159, sequence (P38159 whole entry): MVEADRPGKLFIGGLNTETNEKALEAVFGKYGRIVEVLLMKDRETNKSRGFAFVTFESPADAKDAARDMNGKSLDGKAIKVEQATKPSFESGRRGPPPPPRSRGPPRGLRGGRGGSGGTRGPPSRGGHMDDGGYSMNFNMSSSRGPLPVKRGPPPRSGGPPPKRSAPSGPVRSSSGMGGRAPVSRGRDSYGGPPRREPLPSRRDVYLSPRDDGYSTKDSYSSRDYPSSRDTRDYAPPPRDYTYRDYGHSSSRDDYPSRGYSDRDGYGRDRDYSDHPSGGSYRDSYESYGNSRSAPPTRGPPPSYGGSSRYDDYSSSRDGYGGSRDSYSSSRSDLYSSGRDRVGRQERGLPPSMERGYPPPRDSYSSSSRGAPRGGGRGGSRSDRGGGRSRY
UniProt Q14165, sequence (Q14165 whole entry): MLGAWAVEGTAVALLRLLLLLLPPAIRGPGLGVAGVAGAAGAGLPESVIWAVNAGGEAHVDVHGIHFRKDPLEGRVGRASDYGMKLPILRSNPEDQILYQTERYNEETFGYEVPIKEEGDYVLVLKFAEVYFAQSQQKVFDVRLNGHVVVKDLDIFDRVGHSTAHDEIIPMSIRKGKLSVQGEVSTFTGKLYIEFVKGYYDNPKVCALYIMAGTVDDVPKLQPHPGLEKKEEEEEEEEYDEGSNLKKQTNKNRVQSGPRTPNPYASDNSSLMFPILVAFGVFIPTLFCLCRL
UniProt P18859, sequence (P18859 whole entry): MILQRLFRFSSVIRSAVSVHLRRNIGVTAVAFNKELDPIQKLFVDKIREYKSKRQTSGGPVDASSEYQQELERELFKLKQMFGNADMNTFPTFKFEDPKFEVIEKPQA
UniProt P21796, sequence (P21796 whole entry): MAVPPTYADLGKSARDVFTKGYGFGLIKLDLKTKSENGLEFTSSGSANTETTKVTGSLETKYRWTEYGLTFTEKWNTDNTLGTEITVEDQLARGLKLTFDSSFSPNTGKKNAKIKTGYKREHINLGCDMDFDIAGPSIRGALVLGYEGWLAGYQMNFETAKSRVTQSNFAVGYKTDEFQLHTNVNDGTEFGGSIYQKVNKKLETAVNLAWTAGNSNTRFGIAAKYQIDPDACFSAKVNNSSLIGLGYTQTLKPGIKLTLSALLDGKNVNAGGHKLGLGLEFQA

Compound in the assay: C#CCNC(=O)CCSSCCC(=O)NCCc1ccc(C=O)c(C=O)c1
The assay is described as follows: lysine labeling ratio R10:1 (500 µM / 50 µM probe), SILAC-ABPP in living cells; higher = lower intrinsic lysine reactivity toward the probe, active = 2 or less. Conditions: HeLa; probe concentrations 500 vs 50 µM. The procedure, abridged:
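Measurements came from LC-MS/MS on a TIMS-TOF Pro of mixed SILAC light and heavy HeLa lysates after click to biotin-azide, trypsin digestion, neutravidin capture, DTT release and alkylation. Before lysis, the living cells sat in PBS at room temperature with 50 µM or 500 µM of an alkyne-tagged, disulfide-linked lysine probe, and labels were swapped forward and reverse. R per lysine is the median across both swap directions of the filtered median high-probe/low-probe MS1 peptide ratio. The cap is 20.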
Consider “MYH9 (lysine site: K835) (UniProt P35579)”, for which the “lysine labeling ratio R10:1” value is 8.12. On to “HSPA9 (lysine site: K106) (UniProt P38646)”, for which the “lysine labeling ratio R10:1” value was 6.72.

Regarding “STOML2 (lysine site: K145) (UniProt Q9UJZ1)”, the “lysine labeling ratio R10:1” value is 3.01. Take UniProt Q9UHN6 (lysine site: K1182): the “lysine labeling ratio R10:1” value is 6.32. As for “DDX5 (lysine site: K391) (UniProt P17844)”, the “lysine labeling ratio R10:1” value is 10.4. Under UniProt P16144 (lysine site: K151) stands 1.53 (active); under UniProt Q15149 (lysine site: K2846), 3.06. “G6PD (lysine site: K360) (UniProt P11413)”: the “lysine labeling ratio R10:1” value is 2.07. For the target “ITGA2 (lysine site: K1038) (UniProt P17301)”, the “lysine labeling ratio R10:1” value is 2.81. With “MISP (lysine site: K540) (UniProt Q8IVT2)”, the “lysine labeling ratio R10:1” value is 1 (active). Take UniProt Q15149 (lysine site: K2142): the “lysine labeling ratio R10:1” value is 3.4. As to “EDIL3 (lysine site: K290) (UniProt O43854)”, the “lysine labeling ratio R10:1” value was 2.39. Turning to UniProt P62913 (lysine site: K159), the “lysine labeling ratio R10:1” value was 2.96. As to UniProt P05787 (lysine site: K325), the “lysine labeling ratio R10:1” value is 12.1.

As to “SPTAN1 (lysine site: K1838) (UniProt Q13813)”, the “lysine labeling ratio R10:1” value was 0.73 (active). UniProt P18859 (lysine site: K105): the “lysine labeling ratio R10:1” value was 3.04. With “BCAP31 (lysine site: K204) (UniProt P51572)”, the “lysine labeling ratio R10:1” value was 1.82 (active). Under “ITGA1 (lysine site: K849) (UniProt P56199)” stands 0.921 (active); under UniProt P61160 (lysine site: K381), 2.7; under “KRT18 (lysine site: K247) (UniProt P05783)”, 7.86.

As to “RDX (lysine site: K363) (UniProt P35241)”, the “lysine labeling ratio R10:1” value is 1.44 (active). Under “ITGB1 (lysine site: K163) (UniProt P05556)” stands 2.37.

For the target UniProt Q16790 (lysine site: K133), the “lysine labeling ratio R10:1” value was 8.23. The result for “RBMX (lysine site: K63) (UniProt P38159)” reads 1.66 (active); that for “MLEC (lysine site: K69) (UniProt Q14165)”, 1.64 (active); that for “CACNA2D1 (lysine site: K577) (UniProt P54289)”, 4.82.

For “A2M (lysine site: K116) (UniProt P01023)”, the “lysine labeling ratio R10:1” value is 0.757 (active). Turning to “TGFBI (lysine site: K53) (UniProt Q15582)”, the “lysine labeling ratio R10:1” value is 1.28 (active). Consider “SPTBN1 (lysine site: K1249) (UniProt Q01082)”, for which the “lysine labeling ratio R10:1” value is 4.92. Consider “TNFRSF10B (lysine site: K72) (UniProt O14763)”, for which the “lysine labeling ratio R10:1” value is 3.31. With “MYH9 (lysine site: K1775) (UniProt P35579)”, the “lysine labeling ratio R10:1” value was 3.47. The result for “VDAC1 (lysine site: K61) (UniProt P21796)” reads 1.88 (active); that for “PRDX1 (lysine site: K93) (UniProt Q06830)”, 4.52. As to UniProt Q92729 (lysine site: K440), the “lysine labeling ratio R10:1” value was 1.22 (active). “RPL22 (lysine site: K107) (UniProt P35268)”: the “lysine labeling ratio R10:1” value was 2.29. In the case of “TFRC (lysine site: K128) (UniProt P02786)”, the “lysine labeling ratio R10:1” value is 6.74. For the target UniProt P48047 (lysine site: K60), the “lysine labeling ratio R10:1” value was 2.17. Consider “PPA1 (lysine site: K176) (UniProt Q15181)”, for which the “lysine labeling ratio R10:1” value was 1.88 (active). On to “CD63 (lysine site: K110) (UniProt P08962)”, for which the “lysine labeling ratio R10:1” value is 5.07. UniProt P55285 (lysine site: K365): the “lysine labeling ratio R10:1” value is 0.61 (active).

These data come from the supplement of paper PMC11001985.
